Assay results: PubChem BioAssay AID623996 (NMMLSC, 2012)
Results with a measured potency or affinity are listed apart. The source made the active and inactive calls.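 Rule for the calls: active = fitted concentration giving half the maximal Nile Red retention below 100 µM; inactive = the rest.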

Each compound was assayed against Multidrug resistance protein CDR1 (Candida albicans) (UniProt P43071) (assay: Candida albicans Cdr1 pump inhibition curves – singleplex, Cherry Pick2 set, dose response (AID 623996)). Settings: S. cerevisiae AD/CaCDR1, Nile Red efflux inhibition, flow cytometry; series mostly up to 100 µM; efflux inhibition response: at the top concentration.
Multidrug resistance protein CDR1 (Candida albicans), sequence (P43071 whole entry, looked up): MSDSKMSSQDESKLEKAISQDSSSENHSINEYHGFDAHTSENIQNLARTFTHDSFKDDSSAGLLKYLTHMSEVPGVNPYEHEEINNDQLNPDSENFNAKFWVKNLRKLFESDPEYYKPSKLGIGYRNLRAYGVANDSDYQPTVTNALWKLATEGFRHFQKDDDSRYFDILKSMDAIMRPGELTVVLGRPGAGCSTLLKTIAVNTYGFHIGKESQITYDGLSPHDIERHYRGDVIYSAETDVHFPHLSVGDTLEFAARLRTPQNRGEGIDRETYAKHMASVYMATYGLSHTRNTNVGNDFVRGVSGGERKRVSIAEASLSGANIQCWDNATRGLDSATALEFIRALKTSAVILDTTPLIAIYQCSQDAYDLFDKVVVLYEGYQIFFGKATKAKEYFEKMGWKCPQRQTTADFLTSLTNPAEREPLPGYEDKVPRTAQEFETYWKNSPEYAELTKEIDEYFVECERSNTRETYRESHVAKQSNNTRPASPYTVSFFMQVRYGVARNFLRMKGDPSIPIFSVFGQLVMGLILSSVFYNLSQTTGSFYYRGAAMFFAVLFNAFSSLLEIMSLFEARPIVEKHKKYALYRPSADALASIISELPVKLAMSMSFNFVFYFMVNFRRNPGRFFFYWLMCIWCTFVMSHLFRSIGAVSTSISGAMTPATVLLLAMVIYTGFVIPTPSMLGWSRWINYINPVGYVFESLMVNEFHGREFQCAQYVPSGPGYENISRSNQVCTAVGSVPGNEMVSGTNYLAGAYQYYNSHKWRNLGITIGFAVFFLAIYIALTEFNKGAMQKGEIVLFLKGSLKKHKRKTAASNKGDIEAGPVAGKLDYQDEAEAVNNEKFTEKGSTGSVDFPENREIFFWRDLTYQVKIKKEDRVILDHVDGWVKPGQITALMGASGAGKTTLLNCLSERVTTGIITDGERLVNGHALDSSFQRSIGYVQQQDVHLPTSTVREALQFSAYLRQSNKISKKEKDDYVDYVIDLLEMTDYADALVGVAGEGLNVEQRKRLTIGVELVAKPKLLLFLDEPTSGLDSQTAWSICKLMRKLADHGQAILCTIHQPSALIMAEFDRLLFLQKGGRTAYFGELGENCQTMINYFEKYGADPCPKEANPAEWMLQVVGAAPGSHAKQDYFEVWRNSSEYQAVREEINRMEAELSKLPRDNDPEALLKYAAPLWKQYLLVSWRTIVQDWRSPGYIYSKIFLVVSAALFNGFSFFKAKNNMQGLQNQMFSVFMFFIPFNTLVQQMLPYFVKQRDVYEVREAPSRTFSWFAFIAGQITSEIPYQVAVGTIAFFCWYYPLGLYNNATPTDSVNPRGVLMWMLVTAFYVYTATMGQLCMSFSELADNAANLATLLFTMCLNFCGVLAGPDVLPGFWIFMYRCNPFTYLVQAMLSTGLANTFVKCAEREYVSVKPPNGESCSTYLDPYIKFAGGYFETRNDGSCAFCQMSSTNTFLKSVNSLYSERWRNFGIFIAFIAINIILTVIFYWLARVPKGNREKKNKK

Efflux inhibition response, inactive:
Cc1ccc(C)c(N2CCN(C(=O)C3CCCN(c4ncnc5c4nc4n5CCCCC4)C3)CC2)c1 (stereo unspecified) 0.23%
O=C(Nc1ccccc1)C1=C[C@H](c2ccccc2)C[C@H](OCCCCO)O1 -0.52%
COc1cccc(-c2sc3ccc(OC)cc3c2-c2ccc(OCCN3CCOCC3)cc2)c1 96.5%
Nc1ccc(C(=O)OCCc2ccccc2)cc1 -0.15%
COc1ccc([C@H]2CC(=O)C=C(c3ccnc4ccc(Cl)cc34)C2)cc1 119%
O=C(C[n+]1cc(-c2ccc(F)cc2)n2c1CCC2)N1c2ccccc2Sc2ccccc21 -3.79%
Cc1cccc(C2CC(c3ccccc3)=NN2c2ccc(S(N)(=O)=O)cc2)c1 (stereo unspecified) -1.16%
O=C1C(Cc2ccccc2)Nc2ncnc(N3CCN(c4ccccc4)CC3)c2N1Cc1ccccc1 (stereo unspecified) 17.1%
O=C(C1CCCN(c2ncnc3c2nc2n3CCCCC2)C1)N1CCN(c2cccc(Cl)c2)CC1 (stereo unspecified) -1.77%
NS(=O)(=O)c1ccc(N2N=C(c3ccccc3)CC2c2ccccc2)cc1 (stereo unspecified) -3.44%
CCc1ccc(C2=NN(c3ccc(S(N)(=O)=O)cc3)C(c3ccc(F)cc3)C2)cc1 (stereo unspecified) -1.14%
COc1cc(OC)c2c(-c3ccccc3)cc(=O)oc2c1C(CCN1CCCC(C)C1)c1ccc(N(C)C)cc1 (stereo unspecified) -3.3%
O=C(Nc1ccccc1)C1=C[C@@H](c2ccc(C(F)(F)F)cc2)C[C@@H](OCCCCO)O1 1.11%
COc1ccc(-c2sc3ccccc3c2-c2ccc(OCCN(C)C)cc2)cc1 215%
COc1ccc2nc(NC(=O)c3cccs3)sc2c1 -4.24%

outcome, inactive:
Cc1ccc(O)c(C(=O)c2cnc3c(c2)CN(CCC(C)C)C(=O)N3)c1
